PubChem BioAssay (EPA / NIEHS)
Inconclusive results are not listed. Active and inactive are the calls of the source. How the source made its calls: active means hit-call score of the fitted dose curve at least 0.9, where 1 is the maximum; inconclusive means response in the unintended direction; inactive means score below 0.9.

assay: Tanguay_ZF_120hpf_EYE_legacy: (Legacy) Oregon State University Tanguay Lab 120 Hour Post-fertilization zebrafish Assay for Eye Malformation (AID 2283636);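 further: binary presence or absence of eye malformation scored by brightfield in 120 hpf larvae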
In short: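 Binary brightfield scoring of eye defects at 120 hpf after static exposure from 6 hpf of single pronase-dechorionated wild-type embryos (28C, 0.64% DMSO). Non-mortality endpoints omitted where embryos died; fit vs DMSO.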

| Compound | AC50 | outcome |
| --- | --- | --- |
| CCOP(=O)(NC(C)C)Oc1ccc(SC)c(C)c1 (stereo unspecified) | 14.6 µM (active) |  |
| COc1cc(OC)nc(Sc2cccc(Cl)c2C(=O)O)n1 |  | inactive |
| CCOP(=S)(OCC)Oc1ccc2c(C)c(Cl)c(=O)oc2c1 |  | inactive |
| CC(=NC#N)N(C)Cc1ccc(Cl)nc1 |  | inactive |
| CN(C)NC(=O)CCC(=O)O |  | inactive |
| FC(F)C(F)(F)OCC(Cn1cncn1)c1ccc(Cl)cc1Cl (stereo unspecified) | 47.5 µM (active) |  |
| CCc1cccc(C)c1N(C(=O)CCl)C(C)COC (stereo unspecified) |  | inactive |
| COP(=O)(OC)C(O)C(Cl)(Cl)Cl (stereo unspecified) |  | inactive |
| CC(C)=CC1C(C(=O)OCN2C(=O)C3=C(CCCC3)C2=O)C1(C)C (stereo unspecified) |  | inactive |
| CC(C)N(C(=O)SCC(Cl)=C(Cl)Cl)C(C)C |  | inactive |
| CCCCOC(=O)c1ccccc1C(=O)O |  | inactive |
| CCC(=O)Nc1ccc(Cl)c(Cl)c1 |  | inactive |
| COc1cccc(C(=O)NN(C(=O)c2cc(C)cc(C)c2)C(C)(C)C)c1C |  | inactive |
| S=C1NCCN1 |  | inactive |
| CCCCSP(=O)(SCCCC)SCCCC |  | inactive |
| CCOP(=S)(OCC)SCCSCC |  | inactive |

| Compound | AC50 | outcome |
| --- | --- | --- |
| C#CCC1=C(C)C(OC(=O)C2C(C=C(C)C)C2(C)C)CC1=O (stereo unspecified) |  | inactive |
| CCOC(=O)CC(SP(=O)(OC)OC)C(=O)OCC (stereo unspecified) | 12.1 µM (active) |  |
| CON=C(C(=O)OC)c1ccccc1CON=C(C)c1cccc(C(F)(F)F)c1 | 5.22 µM (active) |  |
| CCOP(=S)(OCC)Oc1ccc([N+](=O)[O-])cc1 |  | inactive |
| Cc1cc(C2CC2)nc(Nc2ccccc2)n1 |  | inactive |
| C[Si](Cn1cncn1)(c1ccc(F)cc1)c1ccc(F)cc1 | 46.9 µM (active) |  |
| CCC(CC)Nc1c([N+](=O)[O-])cc(C)c(C)c1[N+](=O)[O-] |  | inactive |
| O=c1ccc(=O)[nH][nH]1 |  | inactive |
| CC1(C(=O)Nc2ccc(O)c(Cl)c2Cl)CCCCC1 |  | inactive |
| CNC(=O)ON=C(SC)C(=O)N(C)C |  | inactive |
| Nc1nc(N)nc(NC2CC2)n1 |  | inactive |
| CSC1=N[C@@](C)(c2ccccc2)C(=O)N1Nc1ccccc1 |  | inactive |
| CC[C@H](C)[C@H]1O[C@]2(C=C[C@@H]1C)C[C@@H]1C[C@@H](C/C=C(\C)[C@@H](O[C@H]3C[C@H](OC)[C@@H](O[C@H]4C[C@H](OC)[C@@H](NC)[C@H](C)O4)[C@H](C)O3)[C@@H](C)/C=C/C=C3\CO[C@@H]4[C@H](O)C(C)=C[C@@H](C(=O)O1)[C@]34O)O2 |  | inactive |
| N#CSCSC#N |  | inactive |
| COP(=O)(NC(C)=O)SC (stereo unspecified) |  | inactive |
